From PubChem BioAssay AID1508600 (Functional Genomics Laboratory (NCATS/FGL), 2020)
The whole screen tested about 53,000 sequences, of which about 3,700 (7%) were called active. Shown is part of a subset that was picked to be rich in actives. Values without a mark were called inactive.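 Rule for the calls: active = gene knockdowns whose robust z-score for IL-1 alpha signal is at least 2 or at most -2, so actives lie on both sides; inactive = the rest.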

Test: Components of the Cytosolic LPS Sensing Pathway: Gene Identification via Genome-wide siRNA Screen;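 note: robust z of the log signal after scaling to non-targeting control siRNA wells of the plate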
Details: RAW264.7 macrophages, IL-1a HTRF, actives lie on both sides, screened at 100 nM (by protocol), cells primed 5 h with Pam3CSK4 first
Outline: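 Three distinct siRNAs per gene were tested singly at 100 nM in RAW264.7 macrophages. Following Pam3CSK4 priming and 24 hour LipidA transfection, IL-1a secretion was read by HTRF.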

Sequence | z-score
GGUGGUCCUGGAUCUUUAUTT against Spon2 | -0.986
GGUUGUGACAAUGUGAUCCTT against Coro1a | -2.22 (active)
GGCGAAAAAGAACUUCUCCTT against Prrx1 | -2.17 (active)
GGAGUGCUGAUAAAAGAAGTT against Atp5mpl | -0.952
GGUGUGUUUUGUAUUGAUUTT against Olfr843 | 0.482
GGGUACCUACAUAGACAAGTT against Rps11 | 0.0651
GCUGGGUUAUGAGAUUUCUTT against Tns2 | 2.26 (active)
GGUCGCACAAGGUAUUAUATT against AI661453 | -0.402
GGUAGACCAGCUUAAGAAGTT against Gngt1 | -0.0811
GCGAAUGUGUGUAUUCUGGTT against BC055324 | -0.791
GCUAUAGAUUCCUCUGCCATT against Olfr1098 | -0.525
GGAUCCACAGUCAUUCAGATT against Sike1 | 1.13
CCAAUUGCUCUCCAUGAAATT against Coro1c | 0.331
GGAAGACUUGUUCAACUGGTT against Grwd1 | -0.88
GCCGUUGCCUUUCAAGGGATT against Inhbe | -0.112
GGCCUUGCACUUCAGUUUCTT against Mfsd4b1 | -0.436
GGCAUGAGUGCAUUUGCUATT against Ifi203 | -0.673
GGUGACCAGCUCCAUUUCUTT against Ccn5 | 2.61 (active)
GGUAAGAAGACAAACACUCTT against Ly6g6d | 0.237
CCAAUGAUUUCCUGCUAAATT against Lst1 | 3.21 (active)
GCAAUAACCCAAUUCCUGATT against Phex | 0.179
GGCCUAUUUGUUUUUGAAATT against Mthfd2 | 1.45
UGCUCUUGGGUUCUUAAAUTT against Olfr1466 | -0.559

Sequence | z-score
GCACGAUGUACCUGAAUCUTT against Ifitm5 | 0.387
GGUGCCUUUCUGCUUUUGATT against Spink12 | 1.87
GCUGCGUAGAACCAUAUGCTT against Cst9 | -0.802
GGGUUGCCACAUGUUAUAUTT against Smad2 | -0.0821
GGACAGAUGGAAUAGUGAATT against Klra10 | -0.657
GCCUGACGAAGGUUUCUAUTT against Neo1 | -0.114
GGUAACAUCUAUAUAUCACTT against Rb1 | 1.56
GCGGGAACUUAAAGUUUACTT against Yars | 3.18 (active)
GCUAUUGGGUAGAUUGAUATT against Baat | 0.251
GGAUUUUUGACUGUGAUUCTT against Pak1ip1 | -1.57
CGAGCAAUGUUAAAAAUGATT against Slain2 | -0.993
GGUGAAUGGCAUGACCAUATT against Asb9 | 0.49
GGGACAAGGCCUCGAUAUUTT against Ggps1 | 0.958
GCGGGAUUGGUCAUUCCACTT against Mrpl45 | 2.97 (active)
GGAUUUUAAACCUUAAGGUTT against Ssty1 | 0.49
GGACUGUUGCAUGACUCUCTT against Evc | 1.08
GGGCACAAUUCAAAACUUATT against Pgm2 | 1.42
GCCUCUACUGGUUAUUUAATT against Slc22a15 | 2.09 (active)
GGAAAACUGCUUUGAGCUGTT against Thap7 | 2.72 (active)
GGGCAAACGGAGGAAUGAATT against Slc35g3 | 2.47 (active)
CCUGAAGAAAGAAUCCCUATT against Nobox | 0.241
GGUAGUUGUUCUAUGUUUUTT against Olfr967 | -1.07
GGCUCCUGUGCAUAUCUAATT against Olfr116 | -0.449

Sequence | z-score
GGCAGCAAGGAAACUAUUATT against Kpna3 | 1.39
GCAUUCAGACCAUGACACUTT against Trim30d | 0.914
GGCCUUUGUAGUAUCCCAGTT against Nudt16 | -0.709
GGAAAAAUUCGAGGGACUGTT against Rcan2 | 1.12
CGAAGAUUAAUUUUGCUCATT against Lrrtm2 | 0.316
GGCCAAGAAAAAAGAAAGATT against Slc22a2 | 0.126
GGUGGCCAUUCUUCUGUUCTT against Dynll1 | 2.19 (active)
GGAAAUGUACCUGUUUGUUTT against Dnase1l2 | 0.928
GCACGGUCAAGUUUUGAUUTT against Prkaa2 | -0.792
GGUGAGUUUUGCUAAAAGUTT against Syp | 0.783
GCCAAACUUAGCGUGCUCATT against Dgkk | 0.607
GGAGACAGAAAGAGAAAAGTT against Pou3f2 | -0.578
GGCGACAGUUGUUUUUGUGTT against Nlrp4b | -0.588
CCUGUAAUGAGUAUGACAUTT against Commd10 | 0.397
GGACCUAGAGGACUAUAAATT against P3h2 | 0.894
GCAUGGACAGUUAUGUAUATT against Slc5a6 | -0.207
GGAGGUGGAAUCUUUCCCUTT against Aplp1 | -1.68
GGCUGUAUGUAUAUAGUCCTT against Snrpb | -2.41 (active)
GGAGUGUUUGAGAAAUACCTT against Pnpla7 | 3.32 (active)
GGUUCAACUUCACACUGAGTT against Mettl22 | 1.08
CCAUGUCUUGAACUUGGAUTT against Tsks | 0.793
GGCUAUCUGCUUAUGCUGGTT against Ptch2 | -0.314
